36 compounds from PubChem BioAssay (NCATS) can be followed below.

SMILES strings stand for the structures. Inconclusive results are not listed. A call without a number means that no potency is given here. Activity calls are given as the source filed them. Calls follow the shape of the dose curve; as a rule, active = well fitted curve in the direction sought with a large enough effect; inconclusive = small, poorly fitted or top-dose-only effect, or another doubt; inactive = no such curve, though single readings can be large; an effect the other way counts as inactive or inconclusive.

The target of one assay is Calcium and integrin-binding protein 1 (Homo sapiens) (UniProt Q99828). Put plainly: Primary qHTS for Identification of Calcium Integrin Binding Protein 1 (CIB1) Competitor (AID 1508620). Also: top concentration of the series differs between compounds. As to conditions: CIB1-GST / FITC-alphaIIb peptide fluorescence polarization; series mostly up to 57.7 µM; activity change, negative = inhibition: at the top concentration. The method, boiled down: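 Fluorescence polarization competition: GST-tagged CIB1 (1 uM final) preincubated with compound 15 min at room temperature, then FITC-labelled alphaIIb peptide (100 nM final) added. After 15 min at room temperature, polarization read at Ex 480/Em 540.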
Chain of Calcium and integrin-binding protein 1 (Homo sapiens) (Q99828 whole entry, looked up): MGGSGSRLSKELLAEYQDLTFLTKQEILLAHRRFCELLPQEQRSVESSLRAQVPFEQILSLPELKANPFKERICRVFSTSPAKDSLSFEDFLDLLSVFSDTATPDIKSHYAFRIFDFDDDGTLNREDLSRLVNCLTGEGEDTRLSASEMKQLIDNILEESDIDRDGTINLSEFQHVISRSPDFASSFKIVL
(In general: Quantitative high-throughput screening tests each substance at several concentrations.)
For the compound `CCCc1nc2c(C)cc(-c3nc4ccccc4n3C)cc2n1Cc1ccc(-c2ccccc2C(=O)O)cc1`, the outcome was inactive. With `CNC(=O)c1ccc(C)c(-n2c(C)cc(OCc3ccc(F)cc3F)c(Br)c2=O)c1`, the result was inactive.

For the compound `Clc1ccc(Nc2nnc(Cc3ccncc3)c3ccccc23)cc1`, the result was inactive.

As to `O=C(O)CCc1ccc(NCc2cccc(Oc3ccccc3)c2)cc1`, the outcome was inactive. Still for that read-out and setting: the result for `CC[C@H](Nc1ncnc2nc[nH]c12)c1nc2cccc(F)c2c(=O)n1-c1ccccc1` reads “inactive”.

Consider `O=C(O)COCCN1CCN(C(c2ccccc2)c2ccc(Cl)cc2)CC1` (configuration not stated), for which the result was inactive. The same measure, in the same setting: then `Cn1cnc2c(F)c(Nc3ccc(Br)cc3Cl)c(C(=O)NOCCO)cc21`, with “inactive”. `COc1ccc2nc(S(=O)Cc3ncc(C)c(OC)c3C)[nH]c2c1` (configuration not stated): the “activity change, negative = inhibition” value was -28.1% [at 114 µM] (inactive). Same read-out and setting: the result for `Nc1ncnc2nc(-c3ccc(N4CCOCC4)nc3)cc(-c3cccc(Br)c3)c12` reads -1.49% (inactive). `Cc1c(C)c2c(c(C)c1O)CCC(C)(COc1ccc(CC3SC(=O)NC3=O)cc1)O2` (configuration not stated): the result was inactive. Take `COc1cccc2cc(-c3nc(C4CCC(C(=O)O)CC4)n4ncnc(N)c34)[nH]c12` (configuration not stated): the outcome was inactive. On to `Nc1nc2c(ncn2COCCO)c(=O)[nH]1`, for which the outcome was inactive. On the same count and under the same terms, then `CCCc1nn(C)c2c(=O)[nH]c(-c3cc(S(=O)(=O)N4CCN(C)CC4)ccc3OCC)nc12`, with “inactive”; and `CNC[C@H](O)c1cccc(O)c1`, with “inactive”; and `Cc1cn[nH]c1`, with “inactive”. Same read-out and setting: the result for `CC(C)(Sc1ccc(CCN(CCCCC2CCCCC2)C(=O)NC2CCCCC2)cc1)C(=O)O` reads “inactive”; that for `O=C1CCCC2=C1C(c1[nH]ncc1Cl)N=C(Nc1nc3ccccc3o1)N2` (configuration not stated), “inactive”. As to `Cc1ccc(-n2nc(C(C)(C)C)cc2NC(=O)Nc2ccc(OCCN3CCOCC3)c3ccccc23)cc1`, the “activity change, negative = inhibition” value was -17.2% (inactive).

Regarding `C[C@H](NC(=O)Cc1cc(F)cc(F)c1)C(=O)N[C@@H]1C(=O)N(C)c2ccccc2-c2ccccc21`, the result was inactive. With `O=C1CCC(N2C(=O)c3ccccc3C2=O)C(=O)N1` (configuration not stated), the “activity change, negative = inhibition” value was 1.56% (inactive). `CC(C)(C)NCC(O)c1ccc(O)c(CO)c1` (configuration not stated): the outcome was inactive. On the same count and under the same terms, the result for `CC(c1cc2ccccc2s1)N(O)C(N)=O` (configuration not stated) reads “inactive”; that for `CCn1cc(C(=O)O)c(=O)c2cc(F)c(N3CCNC(C)C3)c(F)c21` (configuration not stated), “inactive”.

For the compound `CCc1ccc(CCOc2ccc(CC3SC(=O)NC3=O)cc2)nc1` (configuration not stated), the result was inactive. Same read-out and setting: the result for `C#Cc1cccc(Nc2ncnc3cc(OCCOC)c(OCCOC)cc23)c1` reads “inactive”. Take `CS(=O)(=O)c1cccc(CNc2nc(Nc3ccc4c(c3)CCC(=O)N4)ncc2C(F)(F)F)c1`: the result was inactive. Still for that read-out and setting: the result for `CCc1cncnc1N1CCN(Cc2nc3ccc(C(F)(F)F)cc3[nH]2)CC1` reads “inactive”. Still for that read-out and setting: the result for `NC(=O)c1cnccn1` reads “inactive”; that for `CCC(C)n1ncn(-c2ccc(N3CCN(c4ccc(OC[C@H]5CO[C@](Cn6cncn6)(c6ccc(Cl)cc6Cl)O5)cc4)CC3)cc2)c1=O` (some centres not stated), “inactive”.

System in a further assay: not listed separately
The assay can be described thus: Counterscreen qHTS for small molecule stabilizers of the endoplasmic reticulum resident proteome: GLuc-NoTag assay (AID 1508627).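 Also: SH-SY5Y cells given compound then 100 nM thapsigargin to empty ER calcium.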 The note with it: Gaussia luciferase NoTag secretion counterscreen, luminescence, thapsigargin 100 nM for final 4 h; series mostly up to 76.4 µM; activity change, negative = inhibition: at the top concentration. In short, it runs like this: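 SH-SY5Y cells stably expressing constitutively secreted GLuc without SERCaMP tag, exposed to compound for 19 hr, then to 100 nM thapsigargin for 4 hr at 37C. Medium luciferase was read by coelenterazine luminescence without lysis.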
A general note: A counterscreen serves to expose hits that act by an unwanted route or on another target.
Consider `CCN(CC)CCCC(C)Nc1ccnc2cc(Cl)ccc12` (configuration not stated), for which the “activity change, negative = inhibition” value is 57.2% (inactive). On the same count and under the same terms, the result for `COc1ccc2nc(S(=O)Cc3ncc(C)c(OC)c3C)[nH]c2c1` (configuration not stated) reads 27.8% (inactive); that for `Nc1nc2c(ncn2COCCO)c(=O)[nH]1`, 16.1% (inactive); that for `CC(C)(Sc1ccc(CCN(CCCCC2CCCCC2)C(=O)NC2CCCCC2)cc1)C(=O)O`, 36.1% (inactive). Regarding `Cc1ccc(N(CC2=NCCN2)c2cccc(O)c2)cc1`, the “activity change, negative = inhibition” value was 18.1% (inactive).

System in a further assay: not listed separately
The assay can be described thus: Cell Viability qHTS for small molecule stabilizers of the endoplasmic reticulum resident proteome (AID 1508629).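 Also: human SH-SY5Y neuroblastoma cells carrying the GLuc-SERCaMP reporter; compound exposure about 46 h in total before the viability read.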 The note with it: cell viability counter-screen, 100 nM thapsigargin for final 4 h.
`CCN(CC)CCCC(C)Nc1ccnc2cc(Cl)ccc12` (configuration not stated): the max response was -9.95% (inactive).

Regarding `COc1ccc2nc(S(=O)Cc3ncc(C)c(OC)c3C)[nH]c2c1` (configuration not stated), the max response is -2.62% (inactive). The same measure, in the same setting: the result for `Nc1nc2c(ncn2COCCO)c(=O)[nH]1` reads 1.71% (inactive).

System in a further assay: not listed separately
The assay can be described thus: Primary qHTS for small molecule stabilizers of the endoplasmic reticulum resident proteome: Secreted ER Calcium Modulated Protein (SERCaMP) assay (AID 1508630). As to conditions: SH-SY5Y GLuc-SERCaMP (Gaussia luciferase released on ER calcium loss) secretion, thapsigargin, luminescence; series mostly up to 38.4 µM; activity change, negative = inhibition: at the top concentration. In short, it runs like this:
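GLuc-SERCaMP-expressing SH-SY5Y cells, pretreated 16 h with compound, are challenged with thapsigargin to empty ER calcium stores; after 4 h, coelenterazine is added directly to the medium and luminescence is imaged.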
Regarding `CCCc1nc2c(C)cc(-c3nc4ccccc4n3C)cc2n1Cc1ccc(-c2ccccc2C(=O)O)cc1`, the Potency result is “inactive”.

Consider `Clc1ccc(Nc2nnc(Cc3ccncc3)c3ccccc23)cc1`, for which the “activity change, negative = inhibition” value was 13.1% (inactive). As for `C[C@]12CCC(=O)C=C1CC[C@@H]1[C@@H]2[C@@H](O)C[C@@]2(C)[C@H]1CC[C@]2(O)C(=O)CO`, the Potency entry was “inactive”. On the same count and under the same terms, the result for `O=C(O)CCc1ccc(NCc2cccc(Oc3ccccc3)c2)cc1` reads “inactive”.

In the case of `Cn1cnc2c(F)c(Nc3ccc(Br)cc3Cl)c(C(=O)NOCCO)cc21`, the “activity change, negative = inhibition” value was 118% (inactive). `COc1ccc2nc(S(=O)Cc3ncc(C)c(OC)c3C)[nH]c2c1` (configuration not stated): the Potency entry was “inactive”.

`Cc1c(C)c2c(c(C)c1O)CCC(C)(COc1ccc(CC3SC(=O)NC3=O)cc1)O2` (configuration not stated): the Potency entry is “inactive”. The same measure, in the same setting: the result for `Nc1nc2c(ncn2COCCO)c(=O)[nH]1` reads “inactive”. Same read-out and setting: then `CCCc1nn(C)c2c(=O)[nH]c(-c3cc(S(=O)(=O)N4CCN(C)CC4)ccc3OCC)nc12`, with “inactive”. On to `CNC[C@H](O)c1cccc(O)c1`, for which the “activity change, negative = inhibition” value was -22% (inactive).

On to `Cc1cn[nH]c1`, for which the Potency entry is “inactive”. In the case of `CC(C)(Sc1ccc(CCN(CCCCC2CCCCC2)C(=O)NC2CCCCC2)cc1)C(=O)O`, the “activity change, negative = inhibition” value was -21% (inactive). Still for that read-out and setting: the result for `O=C1CCCC2=C1C(c1[nH]ncc1Cl)N=C(Nc1nc3ccccc3o1)N2` (configuration not stated) reads -0.861% (inactive).

As for `Cc1ccc(-n2nc(C(C)(C)C)cc2NC(=O)Nc2ccc(OCCN3CCOCC3)c3ccccc23)cc1`, the “activity change, negative = inhibition” value is 90.1% (inactive). Take `Cc1cnc(NC(=O)C2=C(O)c3ccccc3S(=O)(=O)N2C)s1`: the Potency result is “inactive”.

Regarding `O=C1CCC(N2C(=O)c3ccccc3C2=O)C(=O)N1` (configuration not stated), the “activity change, negative = inhibition” value was -29.7% [at 76.3 µM] (inactive).

As to `Cc1ccc(N(CC2=NCCN2)c2cccc(O)c2)cc1`, the Potency entry is “inactive”. As for `CC(c1cc2ccccc2s1)N(O)C(N)=O` (configuration not stated), the “activity change, negative = inhibition” value was -12% (inactive). `CCc1ccc(CCOc2ccc(CC3SC(=O)NC3=O)cc2)nc1` (configuration not stated): the “activity change, negative = inhibition” value is 0% (inactive). Regarding `C#Cc1cccc(Nc2ncnc3cc(OCCOC)c(OCCOC)cc23)c1`, the Potency result was “inactive”.

Regarding `Cc1cc2c(C(C)C)c(O)c(O)c(C=O)c2c(O)c1-c1c(C)cc2c(C(C)C)c(O)c(O)c(C=O)c2c1O`, the Potency result is “inactive”.

Turning to `CN1CCN(CCCN2c3ccccc3Sc3ccc(C(F)(F)F)cc32)CC1`, the Potency result was “inactive”.

As to `CCc1cncnc1N1CCN(Cc2nc3ccc(C(F)(F)F)cc3[nH]2)CC1`, the “activity change, negative = inhibition” value was 26.4% (inactive). As to `N=c1nc(N2CCCCC2)cc(N)n1O`, the Potency entry is “inactive”. For `CCC(C)n1ncn(-c2ccc(N3CCN(c4ccc(OC[C@H]5CO[C@](Cn6cncn6)(c6ccc(Cl)cc6Cl)O5)cc4)CC3)cc2)c1=O` (some centres not stated), the Potency entry is “inactive”.
